{"source": "PubChem BioAssay AID1063", "about": "(University of Pittsburgh Molecular Library Screening Center, 2008)", "note": "The whole screen tested about 200,000 compounds, of which about 18,000 (9%) were called active. This is one part of a sample in which actives are shown more often than they occur. Unmarked numbers belong to inactive results. Rule as the data show it: active = inhibition above about 50%; inactive = the rest."}
{"assay": "antileishmanial activity against promastigotes – primary screen (AID 1063);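 also: promastigotes grown with compound for 44 hours at 28 °C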", "settings": "Leishmania major promastigotes, resazurin fluorescence viability; at 10 µM; stronger effect = higher value"}
{"smiles": "CC(C)(C)NC(=O)C(=O)NN=C1CCCCCCC1", "inhibition": "9.68%"}
{"smiles": "O=C(Nc1nc2ccc([N+](=O)[O-])cc2s1)c1ccc(S(=O)(=O)N2CCCc3ccccc32)cc1", "inhibition": "100% (active)"}
{"smiles": "CCC(C)c1ccc(NC(=S)NCc2ccccn2)cc1", "note": "(stereo not given)", "inhibition": "-0.38%"}
{"smiles": "CCOc1ccc2nc(/N=C/c3nc(-c4ccccc4)oc3O)sc2c1", "inhibition": "54.2% (active)"}
{"smiles": "O=[N+]([O-])c1ccccc1N/N=C1\\CCc2ccccc21", "inhibition": "-1.95%"}
{"smiles": "O=C(NCc1ccco1)C(=O)c1cn(CC(=O)N2CCCCCC2)c2ccccc12", "inhibition": "5.44%"}
{"smiles": "Cc1cc(C(=O)COC(=O)C2CC2)c(C)n1-c1ccc(F)cc1", "inhibition": "-2.35%"}
{"smiles": "O=C(OCC(=O)N1CCOCC1)c1ccc(N2CCOCC2)c([N+](=O)[O-])c1", "inhibition": "0.36%"}
{"smiles": "Cc1nn(CC(=O)Nc2ccc(C#N)cc2)c(C)c1[N+](=O)[O-]", "inhibition": "-6.73%"}
{"smiles": "O=[N+]([O-])c1cccc(C2=NCCS2)c1", "inhibition": "-6.13%"}
{"smiles": "Cc1cccc(N2CCN(c3ccc(C(N)=O)cc3[N+](=O)[O-])CC2)c1C", "inhibition": "2.25%"}
{"smiles": "Cc1ccccc1-c1nc(C#N)c(NCc2ccco2)o1", "inhibition": "-3.77%"}
{"smiles": "O=C(CSc1ccsc1[N+](=O)[O-])N1CCCCC1", "inhibition": "14.2%"}
{"smiles": "CN(c1ccccc1)S(=O)(=O)c1cccc(NC(=O)Cc2c(F)cccc2Cl)c1", "inhibition": "98.4% (active)"}
{"smiles": "CC(C)C(c1nnnn1C(C)(C)C)N1CCN(Cc2cccnc2)CC1", "note": "(stereo not given)", "inhibition": "-1.86%"}
{"smiles": "O=C(Nc1cc(S(=O)(=O)N2CCOCC2)ccc1Cl)c1cc(=O)c2ccccc2o1", "inhibition": "31.5%"}
{"smiles": "CC(C)(C)C(=O)CN1C2=NCCN2c2ccccc21", "inhibition": "-5.39%"}
{"smiles": "CC(C)OC(=O)CN1C(=O)C(=O)c2ccccc21", "inhibition": "88% (active)"}
{"smiles": "Cc1cccc(NC(=O)c2cccc(C(F)(F)F)c2)c1", "inhibition": "13.2%"}
{"smiles": "Cc1ccc(NC(=O)NC2CCCCC2)cc1S(=O)(=O)N1CCOCC1", "inhibition": "27.4%"}
{"smiles": "CC(C)Cn1c(CCC(=O)O)ccc1-c1cccs1", "inhibition": "95.5% (active)"}
{"smiles": "O=C(Cc1c(F)cccc1Cl)Nc1ncc([N+](=O)[O-])s1", "inhibition": "15.8%"}
{"smiles": "O=C(CSC1=NCCS1)Nc1nc(-c2ccccc2)cs1", "inhibition": "67.4% (active)"}
{"smiles": "O=C(CSc1ccccc1)Nc1cc(Cl)ccc1Oc1ccccc1", "inhibition": "14.8%"}
{"smiles": "OC(COc1ccc(CN2CCSCC2)cc1)CN1CCCCC1", "note": "(stereo not given)", "inhibition": "19%"}
{"smiles": "O=C(CNC(=O)c1cc(=O)[nH]c2ccccc12)Nc1ccc(F)c(F)c1", "inhibition": "2%"}
{"smiles": "COc1ccc(-n2c(C)nc3c(cnn3-c3ccccc3)c2=O)cc1", "inhibition": "-7.18%"}
{"smiles": "COc1ccc2c(c1OC)C(=O)OC2c1c(O)nc(SC)n(-c2ccccc2)c1=O", "note": "(stereo not given)", "inhibition": "-6.91%"}
{"smiles": "CC(C)(C)NC(=O)COC(=O)c1cc(Cl)ccc1[N+](=O)[O-]", "inhibition": "2.68%"}
{"smiles": "Cc1ccc(S(=O)(=O)CCC(=O)OCc2ccccc2)cc1", "inhibition": "-3.07%"}
{"smiles": "CCS(=O)(=O)Nc1ccc(C2=NN(C(C)=O)C(c3cccs3)C2)cc1", "note": "(stereo not given)", "inhibition": "0.67%"}
{"smiles": "O=C(C[n+]1ccccc1)N/N=C/c1ccc(O)cc1", "inhibition": "-6.86%"}
{"smiles": "N/C(=N\\OC(=O)CCCC(=O)O)c1ncc(C(F)(F)F)cc1Cl", "inhibition": "-0.94%"}
{"smiles": "OCCC1CN(Cc2cnc(-c3ccccc3)s2)CCN1CCc1ccccc1", "note": "(stereo not given)", "inhibition": "83.7% (active)"}
{"smiles": "Cc1ccc(-c2nc(-c3cccnc3)sc2CC(=O)Nc2ccc(C)c(Cl)c2)cc1", "inhibition": "78.2% (active)"}
{"smiles": "Cc1ccc(NC(=O)CSc2nc(CSc3ccc(C)cc3)cc(=O)[nH]2)cc1", "inhibition": "-2.59%"}
{"smiles": "CCC(CC)c1nnc(NC(=O)c2nn(C)c(=O)c3ccccc23)s1", "inhibition": "8.15%"}
{"smiles": "Cn1c(=O)c2c(nc(CN3CCOCC3)n2Cc2ccccc2)n(C)c1=O", "inhibition": "-4.56%"}
{"smiles": "NS(=O)(=O)c1ccc(NC(=S)NC(=O)c2cccc(Br)c2)cc1", "inhibition": "1.9%"}
{"smiles": "O=c1c(-c2ccccc2)cnc2n1CCS2", "inhibition": "-5.22%"}
{"smiles": "CNC(=O)/C(C#N)=C/c1c(F)cccc1Cl", "inhibition": "99.2% (active)"}
{"smiles": "O=[N+]([O-])c1ccccc1/C=N/n1c(COc2ccccc2)n[nH]c1=S", "inhibition": "-4.75%"}
{"smiles": "Cc1ccc(Cn2c(NC(=O)c3ccco3)nc3ccccc32)cc1", "inhibition": "9.07%"}
{"smiles": "Cc1ccc(-c2csc(NC(=O)c3cccs3)n2)cc1", "inhibition": "3.66%"}
{"smiles": "CCN(CC)S(=O)(=O)c1ccc(N2CCCC2)c(NS(=O)(=O)c2cccs2)c1", "inhibition": "-1.33%"}
{"smiles": "O=C(COC(=O)CC1CC2CCC1C2)NC(=O)NC1CCCC1", "note": "(stereo not given)", "inhibition": "-2.24%"}
{"smiles": "Cc1noc(C)c1/C=N/Nc1ccc2ccccc2n1", "inhibition": "56.6% (active)"}
{"smiles": "CCC1CCCCN1CCCNC(=O)C1CCC(Cn2c(=O)[nH]c3ccccc3c2=O)CC1", "note": "(stereo not given)", "inhibition": "-4.5%"}
{"smiles": "COc1ccc(O[C@H]2C=C[C@@H](c3ccccc3)O[C@@H]2CO/N=C/C[C@@H]2C=C[C@H](OC(C)=O)[C@@H](COC(C)=O)O2)cc1", "inhibition": "5.12%"}
{"smiles": "CCOC(=O)c1cc2n(c1N)-c1ccccc1C2=O", "inhibition": "1.96%"}
{"smiles": "Cn1c(=N)n(CC(O)c2cccs2)c2ccccc21", "note": "(stereo not given)", "inhibition": "1.42%"}
{"smiles": "CCCCOc1ccc(CSC(=N)N)cc1[N+](=O)[O-]", "inhibition": "100% (active)"}
{"smiles": "CCc1ccc(NC(=O)Cn2nc(C)c([N+](=O)[O-])c2C)cc1", "inhibition": "6.59%"}
{"smiles": "O=C(CSc1cccc[n+]1[O-])c1ccc(Cl)cc1", "inhibition": "1.35%"}
{"smiles": "COCCNC(=O)c1ccc(-n2c(SCc3cccnc3)nc3ccccc3c2=O)cc1", "inhibition": "-2.65%"}
{"smiles": "COc1ccc(C(=O)NC(=S)NNC(=O)c2c(-c3ccccc3)noc2C)cc1", "inhibition": "-0.99%"}
{"smiles": "COc1cc(NS(=O)(=O)c2ccc(NC(=O)CN3C(=O)c4ccccc4C3=O)cc2)ncn1", "inhibition": "4.83%"}
{"smiles": "CCOC(=O)Cn1c(=O)oc2cc(S(=O)(=O)NCC3CCCO3)ccc21", "note": "(stereo not given)", "inhibition": "-5.87%"}
{"smiles": "COc1cccc(CNC(=O)c2n[nH]c3ccccc23)c1", "inhibition": "6.49%"}
{"smiles": "O=C(CN1C(=O)CC(c2ccccc2)S(=O)(=O)c2ccccc21)NC1CCCC1", "note": "(stereo not given)", "inhibition": "5.62%"}
{"smiles": "Cc1ccc(C(=O)NC(=S)NCCN2CCOCC2)cc1", "inhibition": "65.4% (active)"}
{"smiles": "COc1cccc(/C=N/NC(=O)c2[nH]nc3c2CCc2ccccc2-3)c1O", "inhibition": "98% (active)"}
{"smiles": "O=C1c2ccccc2C(=O)N1CCC(O)C[N+](=O)[O-]", "note": "(stereo not given)", "inhibition": "-0.84%"}
{"smiles": "CCCCOC(=O)c1ccc(NC(c2ccc(C)cc2)P(=O)(OC)OC)cc1", "note": "(stereo not given)", "inhibition": "2.9%"}
{"smiles": "Cc1cccc(C)c1NC(=O)C1(N(C(=O)c2ccccn2)c2ccc(O)cc2)CCCCC1", "inhibition": "-0.59%"}
{"smiles": "CC(=O)NC(Cc1ccc(F)c(F)c1)C(=O)NC1CCN(c2nnnn2-c2ccccc2)CC1", "note": "(stereo not given)", "inhibition": "9.51%"}
{"smiles": "COc1ccc(C2CC(c3cccs3)=NN2C(=O)CSc2nncs2)cc1OC", "note": "(stereo not given)", "inhibition": "8.19%"}
{"smiles": "CCc1nc2oc3ccccc3c(=O)c2c(=O)n1Cc1ccc(OC)cc1", "inhibition": "8.88%"}
{"smiles": "CC(C)OCCCNC(=O)c1cc(Sc2ccc(F)cc2)nc2ccccc12", "inhibition": "50.2% (active)"}
{"smiles": "COCC(C)NC(=O)COc1nncc2ccccc12", "note": "(stereo not given)", "inhibition": "4.91%"}
{"smiles": "Cc1ccc(C(=O)O)cc1NC(=O)c1ccc(Cn2nc(C)c(Cl)c2C)o1", "inhibition": "-7.15%"}
{"smiles": "COc1ccc(NC(=S)Nc2ccccc2Cl)cn1", "inhibition": "6.52%"}
{"smiles": "COC(=O)c1ccc(N(CC(=O)NC2CCCC2)C(=O)CNC(=O)c2ccco2)cc1", "inhibition": "-5.36%"}
{"smiles": "CCOC(=O)c1c(C)[nH]c(=S)c(C#N)c1-c1ccccc1", "inhibition": "-3.7%"}
{"smiles": "Cc1cc(C)cc(N(CC(=O)NCCSCc2ccco2)S(C)(=O)=O)c1", "inhibition": "-4.83%"}
{"smiles": "O=C(COc1ccc([N+](=O)[O-])cc1)Nc1ccc(N2CCCC2)cc1", "inhibition": "86.2% (active)"}
{"smiles": "COc1cccc(CNC(=O)Cc2csc(Nc3nc(=S)[nH]c4ccccc34)n2)c1", "inhibition": "2.33%"}
{"smiles": "Cc1cccc2cc(CN(Cc3ccc4c(c3)OCO4)Cc3nnnn3C3CCCC3)c(=O)[nH]c12", "inhibition": "71.8% (active)"}
{"smiles": "Cc1ccc2c(Cl)c(C(=O)NCCCn3ccnc3)sc2c1", "inhibition": "99.3% (active)"}
{"smiles": "CC(=O)N/N=C/c1cc2c(cc1[N+](=O)[O-])OCO2", "inhibition": "-2.52%"}
{"smiles": "CCn1c(SCc2cc(=O)n3ccsc3n2)nc2ccccc21", "inhibition": "-1.53%"}
{"smiles": "COC(=O)CN1C(=O)N/C(=C/c2ccc(OC)c(C)c2OC)C1=O", "inhibition": "-9.01%"}
{"smiles": "O=C(CCCn1c(=O)c2sccc2n(CC(=O)NCC2CCCO2)c1=O)NCc1ccco1", "note": "(stereo not given)", "inhibition": "-8.29%"}
{"smiles": "CC(=O)Nc1ccc(S(=O)(=O)NC2(C(F)(F)F)C(=O)NC(C)=C2C#N)cc1", "note": "(stereo not given)", "inhibition": "-4.23%"}
{"smiles": "Cc1cc(C)n(CC(=O)Nc2ccc([N+](=O)[O-])cc2)n1", "inhibition": "-2.52%"}
{"smiles": "O=C1CC(=O)Nc2cc(S(=O)(=O)N3CCN(c4cccc(C(F)(F)F)c4)CC3)ccc2N1", "inhibition": "-5.33%"}
{"smiles": "CCn1nc(C)cc1C(=O)N1CCCC(C(=O)c2cccc(OC)c2)C1", "note": "(stereo not given)", "inhibition": "-7.56%"}
{"smiles": "CCCCCOC(=O)NCCOC(=O)Nc1ccc(C(=O)OCC)cc1", "inhibition": "59.2% (active)"}
{"smiles": "CC(C)NC(=S)NN=C1CCCCCCCCCCC1", "inhibition": "18.9%"}
{"smiles": "Cc1nn2cc(-c3ccc(Cl)cc3)cnc2c1Br", "inhibition": "-2.01%"}
{"smiles": "Cc1nn(C)c(C)c1CN(C(=O)CCc1nnc(Cc2c[nH]c3ccccc23)o1)C(C)C", "inhibition": "-4.01%"}
{"smiles": "N#Cc1c(N)nc2c(c1N)CC(C(F)(F)F)O2", "note": "(stereo not given)", "inhibition": "1.43%"}
{"smiles": "CC1CCCCC1NC(=O)COC(=O)Cc1ccc(Br)cc1", "note": "(stereo not given)", "inhibition": "-8.18%"}
{"smiles": "O=C(Nc1ccc2cn[nH]c2c1)c1ccc(S(=O)(=O)N2CCOCC2)cc1", "inhibition": "-3.16%"}
{"smiles": "Brc1cc(/C=N/n2cnnc2)oc1Br", "inhibition": "-0.54%"}
